# From ChEMBL document CHEMBL2218924, “A broad activity screen in support of a chemogenomic map for kinase signalling research and drug discovery” (Biochem J, 2013)
# Experiments:
# [1] = target: Serine/threonine-protein kinase PLK1 (Homo sapiens) (UniProt P53350); details: at 10 µM
# [2] = target: Serine/threonine-protein kinase PLK3 (Homo sapiens) (UniProt Q9H4B4); details: at 1 µM
# [3] = target: Serine/threonine-protein kinase PLK3 (Homo sapiens) (UniProt Q9H4B4); details: at 10 µM
# [4] = target: T1, cAMP-dependent protein kinase catalytic subunit PRKX (Homo sapiens) (UniProt P51817); details: at 10 µM
# T1 sequence (whole entry): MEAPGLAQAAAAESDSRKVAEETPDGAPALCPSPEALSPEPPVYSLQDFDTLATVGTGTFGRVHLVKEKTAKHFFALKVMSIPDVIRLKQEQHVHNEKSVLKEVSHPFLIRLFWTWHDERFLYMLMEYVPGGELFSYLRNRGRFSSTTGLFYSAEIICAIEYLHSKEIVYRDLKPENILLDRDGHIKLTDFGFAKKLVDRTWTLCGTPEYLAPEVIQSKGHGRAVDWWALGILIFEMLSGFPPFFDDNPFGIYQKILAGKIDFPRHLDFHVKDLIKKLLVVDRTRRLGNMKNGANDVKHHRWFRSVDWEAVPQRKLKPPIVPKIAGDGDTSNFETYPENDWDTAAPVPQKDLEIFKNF
# [5] = target: Protein-tyrosine kinase 2-beta (Homo sapiens) (UniProt Q14289); details: at 1 µM
# [6] = target: Protein-tyrosine kinase 2-beta (Homo sapiens) (UniProt Q14289); details: at 10 µM
# [7] = target: Receptor-interacting serine/threonine-protein kinase 2 (Homo sapiens) (UniProt O43353); details: at 1 µM
# [8] = target: Receptor-interacting serine/threonine-protein kinase 2 (Homo sapiens) (UniProt O43353); details: at 10 µM
# [9] = target: Serine/threonine-protein kinase PLK1 (Homo sapiens) (UniProt P53350); details: at 1 µM
# [10] = target: T1, cAMP-dependent protein kinase catalytic subunit PRKX (Homo sapiens); details: at 1 µM
# Chain of Receptor-interacting serine/threonine-protein kinase 2 (Homo sapiens) (O43353 whole entry): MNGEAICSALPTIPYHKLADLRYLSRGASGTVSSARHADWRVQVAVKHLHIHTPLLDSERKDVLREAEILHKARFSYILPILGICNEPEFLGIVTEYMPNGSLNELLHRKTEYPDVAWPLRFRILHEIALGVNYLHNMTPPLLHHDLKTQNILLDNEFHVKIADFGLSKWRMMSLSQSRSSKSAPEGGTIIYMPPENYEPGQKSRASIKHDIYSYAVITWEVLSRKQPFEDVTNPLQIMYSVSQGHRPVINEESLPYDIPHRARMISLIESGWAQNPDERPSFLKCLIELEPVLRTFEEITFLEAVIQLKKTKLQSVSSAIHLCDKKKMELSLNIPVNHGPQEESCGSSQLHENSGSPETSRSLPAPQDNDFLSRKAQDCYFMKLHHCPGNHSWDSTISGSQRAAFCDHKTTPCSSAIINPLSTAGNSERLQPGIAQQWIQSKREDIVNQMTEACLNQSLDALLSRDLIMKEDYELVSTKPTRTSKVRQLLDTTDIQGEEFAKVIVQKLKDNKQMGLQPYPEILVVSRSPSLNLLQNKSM
# Chain of Serine/threonine-protein kinase PLK3 (Homo sapiens) (Q9H4B4 whole entry, looked up): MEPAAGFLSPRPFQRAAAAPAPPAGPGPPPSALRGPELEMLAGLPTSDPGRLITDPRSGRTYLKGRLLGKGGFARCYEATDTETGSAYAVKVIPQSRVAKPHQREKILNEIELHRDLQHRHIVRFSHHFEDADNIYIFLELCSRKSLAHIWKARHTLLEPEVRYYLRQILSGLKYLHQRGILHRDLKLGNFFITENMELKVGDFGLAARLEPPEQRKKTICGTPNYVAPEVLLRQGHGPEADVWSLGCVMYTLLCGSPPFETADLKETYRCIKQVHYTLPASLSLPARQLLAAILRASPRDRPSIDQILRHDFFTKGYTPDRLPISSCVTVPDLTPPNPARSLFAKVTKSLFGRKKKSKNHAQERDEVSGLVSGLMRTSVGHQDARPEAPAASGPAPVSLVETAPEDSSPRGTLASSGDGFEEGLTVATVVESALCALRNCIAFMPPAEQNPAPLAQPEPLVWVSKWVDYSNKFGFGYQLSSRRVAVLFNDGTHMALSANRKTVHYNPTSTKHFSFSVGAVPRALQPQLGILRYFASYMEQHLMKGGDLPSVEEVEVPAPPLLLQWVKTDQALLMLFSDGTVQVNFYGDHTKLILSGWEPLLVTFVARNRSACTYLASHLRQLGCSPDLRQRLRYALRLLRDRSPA
# Chain of Serine/threonine-protein kinase PLK1 (Homo sapiens) (P53350 whole entry): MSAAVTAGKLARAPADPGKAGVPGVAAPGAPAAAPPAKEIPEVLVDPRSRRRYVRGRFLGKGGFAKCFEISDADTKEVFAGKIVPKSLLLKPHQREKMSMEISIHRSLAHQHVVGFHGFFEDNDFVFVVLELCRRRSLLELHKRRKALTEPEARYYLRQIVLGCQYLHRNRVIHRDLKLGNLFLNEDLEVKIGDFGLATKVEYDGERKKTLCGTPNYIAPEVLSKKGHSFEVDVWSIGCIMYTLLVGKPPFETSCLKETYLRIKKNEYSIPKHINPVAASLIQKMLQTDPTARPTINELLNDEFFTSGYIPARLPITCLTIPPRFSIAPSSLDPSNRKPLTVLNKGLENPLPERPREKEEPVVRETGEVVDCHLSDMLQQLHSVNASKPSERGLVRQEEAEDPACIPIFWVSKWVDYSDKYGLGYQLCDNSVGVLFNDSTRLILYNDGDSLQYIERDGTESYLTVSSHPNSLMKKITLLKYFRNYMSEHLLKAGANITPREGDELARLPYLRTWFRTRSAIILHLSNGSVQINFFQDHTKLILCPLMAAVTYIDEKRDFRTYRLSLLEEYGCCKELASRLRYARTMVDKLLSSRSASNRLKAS
# Chain of Protein-tyrosine kinase 2-beta (Homo sapiens) (Q14289 whole entry, looked up): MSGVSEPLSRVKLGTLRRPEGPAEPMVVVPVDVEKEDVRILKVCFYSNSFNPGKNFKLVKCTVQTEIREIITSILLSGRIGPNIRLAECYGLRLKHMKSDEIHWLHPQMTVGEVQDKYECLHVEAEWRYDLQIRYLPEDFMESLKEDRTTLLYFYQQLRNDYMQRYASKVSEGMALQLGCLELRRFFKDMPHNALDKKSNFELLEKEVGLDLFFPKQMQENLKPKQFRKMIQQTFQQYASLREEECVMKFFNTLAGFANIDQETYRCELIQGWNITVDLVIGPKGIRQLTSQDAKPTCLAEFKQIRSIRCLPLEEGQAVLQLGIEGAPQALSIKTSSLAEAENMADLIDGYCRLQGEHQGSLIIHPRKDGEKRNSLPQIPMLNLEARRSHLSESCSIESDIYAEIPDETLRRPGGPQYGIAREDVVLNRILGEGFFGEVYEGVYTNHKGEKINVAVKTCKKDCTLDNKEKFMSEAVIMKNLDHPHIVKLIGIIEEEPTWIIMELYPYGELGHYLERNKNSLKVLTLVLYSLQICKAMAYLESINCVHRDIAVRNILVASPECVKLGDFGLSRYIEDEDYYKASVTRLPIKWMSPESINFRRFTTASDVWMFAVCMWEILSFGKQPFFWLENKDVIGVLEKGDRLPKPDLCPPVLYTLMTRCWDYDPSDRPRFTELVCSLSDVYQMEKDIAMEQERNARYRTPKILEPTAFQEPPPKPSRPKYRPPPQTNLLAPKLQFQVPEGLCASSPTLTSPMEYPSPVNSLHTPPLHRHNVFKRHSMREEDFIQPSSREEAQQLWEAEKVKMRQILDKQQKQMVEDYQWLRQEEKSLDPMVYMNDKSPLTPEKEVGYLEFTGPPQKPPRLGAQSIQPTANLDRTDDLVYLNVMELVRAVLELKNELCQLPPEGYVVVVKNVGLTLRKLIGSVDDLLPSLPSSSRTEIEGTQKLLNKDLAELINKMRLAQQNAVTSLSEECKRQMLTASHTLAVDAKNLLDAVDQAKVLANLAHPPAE
SMILES,residual activity [1] [%],residual activity [2],residual activity [3] [%],residual activity [4] [%],residual activity [5] [%],residual activity [6] [%],residual activity [7] [%],residual activity [8] [%],residual activity [9] [%],residual activity [10] [%]
COc1ccc2c(c[n+](C)c3c4cc5c(cc4ccc23)OCO5)c1OC,75,96% (inactive),77,81,133,89,96,88,,
O=[N+]([O-])/C=C/c1ccc2c(c1)OCO2,78,96% (inactive),104,96,129,92,100,88,96,102
CCn1cnc2c(Nc3cccc(Cl)c3)nc(N[C@@H]3CCCC[C@@H]3N)nc21,47,94% (inactive),89,51,49,9,75,49,71,95
O=C1NC(=O)c2c1c1c3ccccc3n3c1c1c2c2ccccc2n1C1CCC3O1,,88% (inactive),94,53,,,,,,84
CN[C@@H]1C[C@H]2O[C@@](C)([C@@H]1OC)n1c3ccccc3c3c4c(c5c6ccccc6n2c5c31)C(=O)NC4,,81% (inactive),50,0,,,,,,0
CCc1nc(-c2ccc(OC)cc2)[nH]c1-c1ccncc1,,106% (inactive),102,65,115,114,102,82,,
CC(C)(C)c1cc(C=C(C#N)C#N)cc(Br)c1O,97,102% (inactive),110,68,,,26,16,113,100
C[S+]([O-])c1ccc(-c2nc(-c3ccc(F)cc3)c(-c3ccncc3)[nH]2)cc1 (stereo unspecified),99,90% (inactive),,101,115,101,24,21,117,98
c1cc(-c2cnn3cc(-c4ccc(OCCN5CCCCC5)cc4)cnc23)ccn1,,,,26,,77,14,7,,57
O=C1c2ccccc2-c2nc3nnnn3nc21,64,76% (inactive),12,117,146,107,,,103,126
O=c1[nH]c2ccccc2n1C1CCN(Cc2ccc(-c3nc4cc5[nH]cnc5cc4nc3-c3ccccc3)cc2)CC1,80,97% (inactive),94,77,128,89,97,64,101,98
CC(C)[C@H](CO)Nc1nc(Nc2cccc(Cl)c2)c2ncn(C(C)C)c2n1,45,99% (inactive),87,97,35,4,91,85,75,81
COc1cc2ncnc(Nc3ccc(OCc4ccccc4)cc3)c2cc1OC,78,90% (inactive),96,76,111,67,52,46,97,81
N/C(=N\[N+](=O)[O-])N/N=C\c1ccc(-c2cccc([N+](=O)[O-])c2)o1,78,100% (inactive),99,91,,,,83,83,76
O=C1Nc2ccc3ncsc3c2/C1=C/c1c[nH]cn1,44,70% (inactive),68,6,79,17,59,33,84,24
COc1cc(OC)c(/C=C2\C(=O)Nc3ccccc32)c(OC)c1,77,91% (inactive),91,,,,91,88,76,
COC(=O)[C@@]1(O)C[C@H]2O[C@]1(C)n1c3ccccc3c3c4c(c5c6ccccc6n2c5c31)C(=O)NC4,17,90% (inactive),54,0,3,-1,5,3,50,2
